Source: PubChem BioAssay (National Center for Advancing Translational Sciences (NCATS))
A selection: hits, their analogues and other compounds. The true share with any hit is near 12%.
Sfp inh – qHTS Assay for Inhibitors of Bacillus subtilis Sfp phosphopantetheinyl transferase (PPTase); 4'-phosphopantetheinyl transferase ffp (Bacillus subtilis), Q9F4F7; Biochemical Sfp PPTase activity, qHTS; Potency, µM, for the others: largest response in the series, negative = inhibition, hits mostly inhibitors; actives 3.5% (n = 310,000); AID 1490, 2009;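 note: the enzyme is Sfp with the accession as filed and its product quenches rhodamine fluorescence; 0% = enzyme reaction without inhibitor and -100% = no enzyme wells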
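Reaction rates are the 30-min fluorescence difference (ex 525, em 598 nm) in wells containing 15 nM Sfp, 5 uM rhodamine-CoA and 12.5 uM BHQ-2-YbbR at pH 7.6 with 10 mM MgCl2.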
BAZ2B inh – qHTS Assay for Inhibitors of BAZ2B; Bromodomain adjacent to zinc finger domain protein 2B (Homo sapiens), Q9UIF8; AlphaScreen BAZ2B-H3K14Ac peptide displacement; Potency, µM (top dose mostly 114 µM), for inactives: top-dose activity change, negative = inhibition, actives largely listed as inhibitors; actives 4.4% (n = 360,000); AID 504333, 2011; note: % is set by controls: 0 for no effect and ±100 for the full control effect; nearly all actives have a fitted effect of over 60% in size
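Protein-peptide AlphaScreen: BAZ2B 50 nM, b-H3K14Ac 50 nM, 1x PBS pH 7.4 + 0.01% Tween-20. Preincubation 30 min RT; cpd 30 min RT (top 110 uM); beads 20 min RT, light-protected.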
PLK1 PBD block – qHTS for Inhibitors of PLK1-PDB (polo-like kinase 1 - polo-box domain): Primary Screen; actives 2.8% (n = 360,000); Serine/threonine-protein kinase PLK1 (Homo sapiens), P53350; Plk1 PBD binding of FITC phosphopeptide, fluorescence polarization; AID 720504, 2013; Potency, µM, without a hit: max response, negative = inhibition, most hits filed as inhibitors; note: series mostly up to about 57 µM; % is set by controls: 0 for no effect and ±100 for the full control effect; nearly all actives have a fitted effect of over 65% in size
Target sequence (P53350 whole entry, looked up, the tested form may be a part): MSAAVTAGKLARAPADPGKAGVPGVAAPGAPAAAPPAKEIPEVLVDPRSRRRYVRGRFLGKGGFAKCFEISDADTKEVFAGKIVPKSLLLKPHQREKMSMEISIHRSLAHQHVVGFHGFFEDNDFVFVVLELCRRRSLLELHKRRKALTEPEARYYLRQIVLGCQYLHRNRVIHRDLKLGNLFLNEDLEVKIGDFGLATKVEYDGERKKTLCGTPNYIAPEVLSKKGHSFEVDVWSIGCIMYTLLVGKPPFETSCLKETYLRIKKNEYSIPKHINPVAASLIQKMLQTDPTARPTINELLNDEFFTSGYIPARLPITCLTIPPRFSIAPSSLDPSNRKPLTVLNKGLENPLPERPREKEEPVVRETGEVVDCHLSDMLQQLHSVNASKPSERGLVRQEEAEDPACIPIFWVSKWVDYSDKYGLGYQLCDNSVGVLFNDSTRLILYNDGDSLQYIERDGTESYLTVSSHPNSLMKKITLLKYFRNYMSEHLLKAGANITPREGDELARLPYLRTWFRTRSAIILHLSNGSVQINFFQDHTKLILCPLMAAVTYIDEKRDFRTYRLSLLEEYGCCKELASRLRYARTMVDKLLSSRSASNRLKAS
G9a block – qHTS Assay for Inhibitors of Histone Lysine Methyltransferase G9a; G9a H3K9 monomethylation, AlphaScreen, 2 h; actives 8.8% (n = 350,000); Potency, µM (titrated, usually from 102 µM), for inactives: at the top dose activity, negative = inhibition, actives largely listed as inhibitors; Histone-lysine N-methyltransferase EHMT2 (Homo sapiens), Q96KQ7; AID 504332, 2011; note: % is set by controls: 0 for no effect and ±100 for the full control effect; nearly all actives have a fitted effect of over 75% in size
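Using a bead-based AlphaScreen, monomethylated H3K9 product from 2 h room-temperature reactions (G9a 20 nM, peptide 500 nM, SAM 20 uM) was detected with 0.5 ug/mL rabbit anti-H3K9me1 antibody.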
JMJD2A Tudor – qHTS Assay for Inhibitors of JMJD2A-Tudor Domain; Potency, µM (highest dose often 114 µM), without a hit: at the top dose activity change, negative = inhibition, usual class: inhibitors; actives 4.4% (n = 390,000); AlphaScreen JMJD2A-Tudor / H3K4me3 peptide binding; AID 504339, 2011; note: % is set by controls: 0 for no effect and ±100 for the full control effect; nearly all actives have a fitted effect of over 50% in size
HP1b binding inh – HTS for Inhibitors of HP1-beta Chromodomain Interactions with Methylated Histone Tails | Chromobox protein homolog 1 (Homo sapiens), P83916 | AlphaScreen HP1-beta / biotin-H3K9me3 peptide binding | Potency, µM (highest dose often 114 µM), without a hit: at the top dose activity change, negative = inhibition, most hits filed as inhibitors | actives 0.56% (n = 390,000) | AID 540317, 2011; note: nearly all actives have a fitted effect of over 70% in size
Target sequence (P83916 whole entry, looked up): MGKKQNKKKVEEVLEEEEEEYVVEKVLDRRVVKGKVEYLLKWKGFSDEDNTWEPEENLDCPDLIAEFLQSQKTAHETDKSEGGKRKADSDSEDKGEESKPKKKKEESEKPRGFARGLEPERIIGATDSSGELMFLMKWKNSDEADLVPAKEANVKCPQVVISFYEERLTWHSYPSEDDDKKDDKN
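HP1-beta protein (50 nM final) preincubated 30 min at room temperature with biotinylated H3(1-18)K9me3 peptide (50 nM) in PBS pH 7.4, 0.01% Tween-20, then compound added for 30 min. AlphaScreen streptavidin donor/nickel chelate acceptor beads (10 ug/mL final), 30 min dark, luminescence read.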
* hit, by the source's call; ? = inconclusive; . = no result given; [ ] = remark or other dose. Calls come from the whole dose curve; as a rule, active = well fitted curve in the direction sought with a large enough effect; inconclusive = small, poorly fitted or top-dose-only effect, or another doubt; inactive = no such curve, though single readings can be large; an effect the other way counts as inactive or inconclusive. Potency is the fitted concentration of half-maximal effect.

SMILES | Sfp inh | BAZ2B inh | PLK1 PBD block | G9a block | JMJD2A Tudor | HP1b binding inh
O=S(=O)(Oc1ccccc1N1CCCCC1)c1ccccc1 | -7.9% | 52.2% | 5.2% | . | 160.0% | 172.4%
O=C(Cn1nc(-c2ccc(Cl)cc2)c2ccccc2c1=O)NCC1CCCO1 (stereo not given) | -8.6% | 9.7% | 13.4µM* | 7.0% | 35.5µM* | ?
CC(=O)c1c[nH]c(C(=O)NCc2ccccc2Cl)c1 | 9.2% | 0.0% | -6.8% | 11.9% | -9.9% | 23.9%
O=C1C[C@@H](c2ccccc2Cl)N1S(=O)(=O)c1ccccc1[N+](=O)[O-] | 8.3% | . | . | . | -15.2% | 26.4%
CCOC(=O)c1ccc(S(=O)(=O)n2c(CN3CCCCC3)nc3ccccc32)cc1 | 4.9% | -31.9% | -2.7% | 50.1µM* | -13.9% | 36.8%
CCN(CC)S(=O)(=O)c1ccc(C(=O)NCc2n[nH]c(=S)n2Cc2ccccc2)cc1 | -13.7% | -4.9% | -3.1% | ? | 28.2µM* | 21.0%
COC(=O)C1=C(C(=O)OC)SC(=C2C(=S)C(C)(C)N(C(=O)C(C)C)c3ccccc32)S1 | ? | 8.91µM* | -12.5% | 1.78µM* | 11.2µM* | 7.08µM*
CC1Nc2nc(NC(=O)C(C)(C)C)[nH]c(=O)c2N(C)C1C (stereo not given) | -9.9% | 2.3% | 9.6% | -1.3%[59 µM] | -7.3% | 37.1%
COc1cccc2cc(C(=O)NCCc3c[nH]c4ccccc34)c(=O)oc12 | -0.8% | -37.4% | 11.9µM* | ? | ? | ?
COc1ccc(/C=C/C(=O)Nc2ccc(S(=O)(=O)N3CCOCC3)cc2)c(OC)c1 | . | 6.3% | -5.1% | ? | -19.9% | 35.7%
COc1ccc(C(=O)COC(=O)c2cccnc2Cl)c(OC)c1 | 7.5% | 50.1µM* | -4.3% | -29.0% | -29.2% | 6.0%
O=S(=O)(Nc1ccc(-c2ccc(N3CCCC3)nn2)cc1)c1ccc(OC(F)(F)F)cc1 | . | -10.6% | . | 6.1%[59 µM] | -20.8% | 14.2%[57 µM]
CCOC(=O)C1C(=O)C=C(c2ccc(C)cc2)CC1c1cccc([N+](=O)[O-])c1 (stereo not given) | -2.5% | 0.0% | -1.7% | -50.8% | -25.0% | 15.4%
Cc1cc(=O)[nH]c(SCC(=O)Nc2ncc(S(=O)(=O)c3ccc([N+](=O)[O-])cc3)s2)n1 | -4.0% | -13.1% | -27.5% | 44.7µM* | -25.0% | ?
CN(Cc1ccccc1)C(=S)NC(=O)c1cccs1 | 21.8% | ? | -11.9% | 39.8µM* | -33.1% | 12.8%
O=C(CCS(=O)(=O)c1ccc(Br)cc1)NCc1ccc(F)cc1 | 14.6% | 39.8µM* | -19.2% | ? | 82.1% | 131.2%
COC(=O)C1CCN(C(c2ccccc2)c2sc3nc(-c4ccco4)nn3c2O)CC1 (stereo not given) | . | -15.5% | . | -28.3%[59 µM] | -16.6% | -2.0%
Cc1cccc(N2CCN(C(=O)Cn3ncc4c5ccccc5n(C)c4c3=O)CC2)c1C | . | -3.2% | . | -4.0%[59 µM] | 2.7% | 42.0%
O=C(NCc1ccccn1)Nc1ccc2c(c1)OCO2 | 79.4µM* | 4.2% | -2.8% | -29.7%[59 µM] | 13.5% | 13.5%
COC(=O)CCC(=O)OC1(C)C(=O)C=C2C=C(C3CC3)N(CCCOC(C)C)C=C2C1=O (stereo not given) | 9.0% | -6.1% | 29.9µM* | -2.0%[12.7 µM] | -18.6% | 26.6%
COc1ccc(S(=O)(=O)Nc2ccccc2N2CCOCC2)cc1[N+](=O)[O-] | ? | -30.2% | -3.6% | . | -22.8% | 2.0%
N#CC1=C(N)Nc2ncnn2C1c1ccc(F)cc1 (stereo not given) | 5.0% | 13.9% | 5.9% | 39.8µM* | -3.5% | 39.6%
Cn1nc(-c2ccccn2)nc2c(=O)n(C)c(=O)nc1-2 | 50.1µM* | 10µM* | -10.5% | 14.1µM* | 11.2µM* | 19.5%
CC(C)c1ccc(NC(=O)c2cnc3sc(N4CCOCC4)nn3c2=O)cc1 | . | -10.2% | . | 24.1%[59 µM] | -12.0% | -9.8%
COc1ccc(CCC(=O)Nc2cccc(Cl)c2)cc1 | 5.5% | 15.4% | -4.4% | 18.3%[59 µM] | 0.7% | 43.1%
SMILES | Sfp inh | BAZ2B inh | PLK1 PBD block | G9a block | JMJD2A Tudor | HP1b binding inh
CN(Cc1ccccc1)/C(=N/O)c1cccc(Cl)c1 | 7.7% | -7.3% | 0.8% | 0.4% | -7.4% | 26.6%
COc1ccc(C(=O)NC(C)Cc2c[nH]c3ccccc23)cc1 (stereo not given) | . | . | 3.8% | . | . | .
COC(=O)C1=C(C(=O)OC)[C@@H]2N(C)c3ccccc3[C@@]23C[C@@H](C(=O)OC)N(S(=O)(=O)c2ccc(C(F)(F)F)cc2)C3=N1 | -6.9% | . | . | . | . | .
COc1ccc(N2CCN(C(=O)C(=O)c3c(C)n(C)c4ccccc34)CC2)cc1 | 4.1% | ? | -2.3% | 5.01µM* | ? | -18.5%
CCn1c(=NC(=O)c2ccc(S(=O)(=O)N3CCCC3)cc2)sc2cc(Br)ccc21 | . | -4.2% | . | 9.4%[59 µM] | 0.4% | 39.3%
COc1ccc(C)cc1NC(=O)CSc1ccc(-c2ccccn2)nn1 | -3.2% | 3.55µM* | -19.1% | 29.2% | 4.47µM* | 14.1%
COc1ccc(C2Nc3ccccc3C(=O)N2Cc2ccco2)cc1 (stereo not given) | . | . | . | . | -16.9%[57.1 µM] | 13.5%[57 µM]
COc1ccc(C2=NN(C(=O)c3cccs3)C(c3ccc(OC)cc3)C2)cc1 (stereo not given) | ? | 9.4% | -9.0% | 4.5% | -6.3% | 18.0%
O=C(CCCN1C(=O)/C(=C/c2ccccc2Cl)SC1=S)NNC(=O)c1ccc(Cl)cc1Cl | ? | -4.0% | -15.1% | 37.3%[12.7 µM] | -14.0%[11.4 µM] | 66.3%
COc1ccccc1N1CC(C(=O)Nc2nnc(SCc3cccnc3)s2)CC1=O (stereo not given) | -16.0% | -2.6% | -11.4% | . | -15.2% | 36.8%
O=[N+]([O-])c1ccc(S(=O)(=O)NN=Cc2ccc(Cl)c(Cl)c2)cc1 | . | . | 10.6µM* | . | ? | -13.8%
CC(C)[C@H](NC(=O)[C@H](CC(=O)O)NC(=O)CNC(=O)[C@@H](N)CCCN=C(N)N)C(=O)O | 9.1% | . | . | . | . | .
Cc1nn(-c2ccccc2)c2c1C1(C(=O)N3c4c(cccc41)C(C)CC3(C)C)C(C#N)=C(N)O2 (stereo not given) | -8.0% | ? | ? | 10µM* | ? | -25.4%
COc1ccc(OC)c(N2C(=O)C(Cl)=C(N3CCCCC3)C2=O)c1 | 5.3% | . | -16.9% | ? | -16.1% | 24.6%
O=[N+]([O-])c1ccc(O)c(/C=N/n2c(-c3ccccc3)n[nH]c2=S)c1 | ? | -9.5% | -19.9% | -13.6%[0.501 µM] | 5.62µM* | 12.2%
O=C(c1cccs1)N1N=C(c2ccccc2)CC1c1ccc(O)cc1 (stereo not given) | 20µM* | -28.3% | -15.8% | ? | -23.2% | ?
Cn1c(CCC(=O)O)nc2cc(S(=O)(=O)N3CCCC3)ccc21 | . | . | 8.4% | . | -14.5% | 4.3%[57 µM]
